# Screening data as filed in PubChem.
# An excerpt weighted towards active compounds, which were near 22% of everything screened.
# E-sel TNF inh: E-selectin induction blockers in HUVEC – imaging, immunofluorescence, high content, primary screen; HUVEC TNFa-induced E-selectin immunofluorescence; inhibition, % at 2 µM; 0.71% of 120,000 active;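 active means inhibition above the batch mean plus 3 SD, and confirmed as a hit on visual image review, cut at about 43% in these data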
# CYP2C19 activ: human CYP2C19 activators, primary screen, biochemical, luminescence | Cytochrome P450 2C19 (Homo sapiens), P33261 | recombinant CYP2C19, luciferin-H EGE luminescence; stronger effect = higher value; 0 = fully inhibited enzyme, 1 = untreated enzyme | activation factor at 5 µM | 96,000 tested, under 10 active;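 active means activation factor of at least 2 at 5 µM in the primary screen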
# CYP2C19 inh: blockers of cytochrome P450 2C19 activity – biochemical, luminescence, ADME assay, primary screen; P33261; CYP2C19 Supersomes, luciferin-H EGE luminescence, 30 min; inhibition, % at 5 µM; 21% of 96,000 active;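 active means CYP2C19 inhibition above a set limit at 5 µM in the primary screen, cut at about 50% in these data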
# CYP2C9 act: human CYP2C9 activators, primary screen, biochemical, luminescence. Cytochrome P450 2C9 (Homo sapiens), P11712. recombinant CYP2C9, luciferin-H conversion; stronger effect = higher value; factor 1 = untreated enzyme, 0 = blocked. activation factor at 5 µM. 1.4% of 96,000 active;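 active means activation factor of 2 or more for CYP2C9 at a 5 µM dose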
# Target sequence (P11712 whole entry, looked up): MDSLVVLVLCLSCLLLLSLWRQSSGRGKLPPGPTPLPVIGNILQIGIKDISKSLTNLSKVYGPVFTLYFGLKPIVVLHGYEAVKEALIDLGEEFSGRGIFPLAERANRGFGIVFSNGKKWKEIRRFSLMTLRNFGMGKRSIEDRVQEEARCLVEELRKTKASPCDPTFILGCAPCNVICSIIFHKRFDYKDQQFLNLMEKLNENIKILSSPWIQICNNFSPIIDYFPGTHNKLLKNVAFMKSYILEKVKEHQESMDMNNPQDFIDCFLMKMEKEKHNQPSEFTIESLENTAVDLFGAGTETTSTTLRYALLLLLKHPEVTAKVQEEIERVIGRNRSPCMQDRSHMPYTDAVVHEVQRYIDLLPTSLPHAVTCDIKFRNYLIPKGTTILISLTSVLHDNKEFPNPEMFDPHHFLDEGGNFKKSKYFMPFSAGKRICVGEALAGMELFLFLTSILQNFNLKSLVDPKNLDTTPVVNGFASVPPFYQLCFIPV
# cytoskel mod: modifiers of F-actin cytoskeleton organization, primary screen, imaging, HUVEC, phalloidin staining, high-content imaging. HUVEC TNFa F-actin phalloidin imaging. AID 836, 2007. 0.18% of 91,000 active. inhibition, % at 2 µM;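 active means inhibition above the batch mean plus 3 SD and confirmed as a hit by visual image inspection, cut at about 30% in these data, passing the limit was not always enough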
# CYP2C9 inhib: blockers of cytochrome P450 2C9 activity – biochemical, luminescence, ADME assay, primary screen. P11712. inhibition, % at 5 µM. CYP2C9 Supersomes, luciferin-H conversion. 20% of 96,000 active;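 active means blocking of liver enzyme CYP2C9 beyond about 50% at 5 µM, limit read from the data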
# Numbers stand for hits; - = inactive; . = no result shown.
SMILES,E-sel TNF inh,CYP2C19 activ,CYP2C19 inh,CYP2C9 act,cytoskel mod,CYP2C9 inhib
CCOC(=O)C1=C(c2ccccc2)OC(N)=C(C#N)C1c1cccs1 (stereo not drawn),-,-,-,-,-,-
CCOC(=O)CCn1nc(-c2ccccc2)cc1N,-,-,65.8,-,-,-
COc1ccc(C)cc1NC(=O)Nc1ccccc1,-,-,-,-,.,-
N#Cc1c(NC(=O)CSc2ncc(-c3ccccc3)n2CC2CCCO2)sc2c1CCCC2 (stereo not drawn),-,-,60,-,-,73
Cc1noc(C)c1S(=O)(=O)N(CC(=O)NCc1ccc2c(c1)OCO2)c1ccc(C(C)C)cc1,-,-,63,-,-,-
Cc1ccccc1-c1cc(C(=O)n2cccn2)c2cc(Cl)ccc2n1,-,-,62,-,-,-
CC(CCc1ccccc1)NC(=O)/C=C/c1ccc(Cl)cc1 (stereo not drawn),65,.,.,.,.,.
N#Cc1c(-c2ccccc2)cc(-c2ccco2)c(C#N)c1N,-,-,-,-,-,-
Cc1noc(C)c1COC(=O)c1cccnc1SCC(=O)Nc1ccc2c(c1)OCO2,-,-,-,-,-,74.0
O=C(CN1CCOCC1)Nc1ccc(OCc2ccccc2)cc1,-,-,-,-,-,-
COc1ccc(S(=O)(=O)Cc2ccc(C(=O)N3CCc4ccccc4C3)o2)cc1,.,-,89.3,-,-,53.2
CCOc1cccc(-c2nnc3sc(C4CCCCC4)nn23)c1,.,-,94,-,-,-
COC(=O)CNc1nc(-c2ccccc2F)nc2ccccc12,.,-,-,-,.,-
CCOc1ccc2nc(-c3ccccc3)[nH]c2c1,.,-,-,-,-,-
Cc1cc(C)nc(N2CCCC(C(=O)NC(C)CCc3ccco3)C2)n1 (stereo not drawn),-,-,74,-,-,59
N#CC1=C(N)S[C@@H](C(=O)c2ccc(F)cc2)[C@@H]1c1cccs1,-,.,.,.,-,.
CN1C(=O)N(C)C2(c3ccccc3)N(C(C)(C)C)C(=O)NC12c1ccccc1 (stereo not drawn),-,.,.,.,.,.
CCOc1cc(S(=O)(=O)NCC2OCCc3ccccc32)c(OCC)cc1-n1cnnn1 (stereo not drawn),.,-,-,-,.,51
Cc1ccc(-c2csc(NC(=O)COC(=O)c3cccc(S(=O)(=O)N4CCOCC4)c3)n2)cc1,-,-,-,-,.,-
O=C(N/N=C\c1ccccn1)c1ccccc1O,-,.,.,.,.,.
Cc1cccc(NC(=S)Nc2ccc(Oc3ccccc3)cc2)n1,-,.,.,.,.,.
Cc1c(Cl)cnc(NC(=O)COC(=O)c2nn(C)c(=O)c3ccccc23)c1Cl,64.3,.,.,.,.,.
COC(=O)c1ccc(COC(=O)CNC(=O)c2ccco2)cc1,-,-,-,-,-,-
O=C(CSc1nc2ccccc2n1S(=O)(=O)c1ccccc1)N1CCCCC1,-,-,-,-,-,-
CC(C)(C)C(=O)Cn1c(=N)n(Cc2ccccc2Cl)c2ccccc21,-,-,-,-,-,-
SMILES,E-sel TNF inh,CYP2C19 activ,CYP2C19 inh,CYP2C9 act,cytoskel mod,CYP2C9 inhib
O=S(=O)(NCCCN1CCOCC1)c1ccc2ccccc2c1,-,.,.,.,.,.
CC1CC(C)CN(C(=O)c2ccccc2Nc2ccc(SC(F)F)cc2)C1 (stereo not drawn),-,-,81,-,-,76
O=C(NCc1ccc(Cl)cc1)c1ccccc1Oc1ccccc1,-,-,-,-,-,54
Cc1ccc(C(=O)CSC2=NC(N)=C(C#N)C3(CCCCC3)C2C(N)=O)cc1 (stereo not drawn),-,-,-,-,.,-
CCCc1n[nH]c2c1C(=O)C(C(=O)OC)C(C)(C)C2 (stereo not drawn),-,-,86,-,.,-
CCOC(=O)c1cnc2c(C#N)c(C)nn2c1-c1ccccc1,.,-,94.9,-,.,-
O=C(/C=C/c1ccccc1)CC(O)(c1ccccc1)C(F)(F)C(F)F (stereo not drawn),-,-,-,-,-,-
Cc1ccc2oc(=O)n(CCCOc3ccccc3)c2c1,67.5,-,94.1,-,-,-
CC(=O)Nc1ccc2oc(C)nc2c1,-,.,.,.,.,.
CCSc1nnc(NC(=O)CSc2nc3c(cc2C#N)CCCC3)s1,.,-,-,-,-,51
CCOC(=O)C1CCN(C(=O)COc2cc(C)c(Br)cc2C)CC1,-,-,91,-,-,-
Cc1cccc(N2CCN(C(=O)c3ccc(NC(=O)C4CCCO4)cc3)CC2C)c1 (stereo not drawn),-,-,-,-,.,-
CC(Cc1c[nH]c2ccccc12)C(=O)O (stereo not drawn),-,.,.,.,.,.
Cc1cc(C)n(-c2cc(N3CCN(S(=O)(=O)c4ccc5ccccc5c4)CC3)ccc2[N+](=O)[O-])n1,-,-,-,-,-,-
O=C(COC(=O)CCc1ccccc1)Nc1ncc(Cl)cc1Cl,-,-,54,-,-,-
O=C(N/C=N/OCc1ccc(Cl)cc1Cl)NOCc1ncc(C(F)(F)F)cc1Cl,-,-,97,-,-,86
Fc1cccc(CSc2nc3ccncc3[nH]2)c1,-,.,.,.,.,.
NC(=O)C[C@@H]1NC(=O)c2cc([N+](=O)[O-])cc(F)c2NCCCC[C@@H](C(N)=O)NC(=O)[C@H](CO)NC1=O,-,.,.,.,.,.
CC(=O)C1=NN(c2ccccc2)C(c2cccs2)N1c1ccccc1 (stereo not drawn),-,-,-,-,-,-
O=C(CN1CCN(C(=O)c2ccccc2F)CC1)Nc1ccc(Br)cc1,.,-,-,2.7,-,-
S=c1[nH]nc(-c2ccncc2)n1Cc1ccco1,-,-,-,-,-,61
Cc1ccccc1NC(=S)NC(NC(=O)C(C)(C)C)C(Cl)(Cl)Cl (stereo not drawn),-,-,-,-,-,97
Cc1ccccc1OCCCCn1cnc2ccccc21,-,-,60.8,-,-,-
CCOC(=O)N1CCC(n2c(SCC(=O)N3CCCC3)nc3ccccc3c2=O)CC1,-,-,-,-,-,-
Cc1nn(C)cc1CNC(=O)c1cnn2c1NC(c1ccc(Br)cc1)CC2C(F)(F)F (stereo not drawn),.,-,-,-,.,-
O=C(/C=C/c1ccccc1)NC(NC(=S)Nc1cc(Cl)ccc1Cl)C(Cl)(Cl)Cl (stereo not drawn),.,-,-,-,-,87
O=C(Nc1cnc2sccn2c1=O)c1ccccc1Cl,.,-,-,-,-,-
Cc1nc(NC(=O)c2ccccc2)sc1-c1csc(NCc2ccccc2)n1,.,-,51.1,-,-,65.6
CCOC(=O)CC(NC(=O)c1cccs1)c1ccc(OCC)cc1 (stereo not drawn),-,-,52,-,-,65
Cc1ccc(-c2nn(-c3ccccc3)cc2/C=N/NS(=O)(=O)c2ccccc2)cc1,-,-,-,-,-,66
